Source: PubChem BioAssay
A selection: hits, their analogues and other compounds. The true share with any hit is near 2.4%.
POLI inh = DNA polymerase iota (human) inhibition; Pol iota fluorescent replication assay, 10 min; Potency, µM (titrated, usually from 115 µM), actives largely listed as inhibitors; 1% of 390,000 active
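Pol iota at 10 nM preincubated 15 min with compounds at room temperature; reaction started with fluorescent substrate, 50 nM final. Fluorescence read kinetically at 0 and 10 min; buffer-only wells as negative control.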
Pol eta inh-1 = inhibitors of human DNA polymerase eta; Q9Y253; recombinant Pol eta, fluorescent DNA replication assay; Potency, µM (doses to about 114 µM), most hits filed as inhibitors; 1.2% of 390,000 active; AID 588591
Target sequence (Q9Y253 whole entry, looked up): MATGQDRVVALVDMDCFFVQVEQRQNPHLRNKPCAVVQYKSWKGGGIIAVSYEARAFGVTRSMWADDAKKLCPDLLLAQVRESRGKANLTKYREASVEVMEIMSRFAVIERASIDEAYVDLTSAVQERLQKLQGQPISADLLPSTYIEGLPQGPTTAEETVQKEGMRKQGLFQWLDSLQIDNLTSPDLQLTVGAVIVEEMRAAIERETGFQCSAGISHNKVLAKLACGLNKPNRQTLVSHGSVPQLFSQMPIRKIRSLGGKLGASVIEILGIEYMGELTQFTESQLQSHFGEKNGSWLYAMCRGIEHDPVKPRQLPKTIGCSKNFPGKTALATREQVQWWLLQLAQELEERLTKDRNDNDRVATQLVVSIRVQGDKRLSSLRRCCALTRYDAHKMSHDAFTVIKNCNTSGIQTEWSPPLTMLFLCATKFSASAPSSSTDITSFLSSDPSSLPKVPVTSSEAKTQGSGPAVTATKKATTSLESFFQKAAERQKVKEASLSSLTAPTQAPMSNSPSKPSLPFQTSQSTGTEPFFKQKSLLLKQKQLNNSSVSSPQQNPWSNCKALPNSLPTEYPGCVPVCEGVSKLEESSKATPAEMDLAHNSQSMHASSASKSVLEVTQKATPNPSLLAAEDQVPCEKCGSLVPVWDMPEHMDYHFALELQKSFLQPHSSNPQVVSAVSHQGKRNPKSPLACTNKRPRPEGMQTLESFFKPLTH
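Pol eta (10 nM) was preincubated with compounds for 15 min at room temperature, after which fluorescent replication substrate (50 nM final) was added to start the reaction. Fluorescence was read kinetically at 0 and 10 min.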
Pol beta inh-1 = DNA polymerase beta (human) inhibition. P06746. 1.3% of 340,000 active. Pol beta primer extension/strand displacement, fluorescence kinetic. Potency, µM (doses to about 114 µM), usual class: inhibitors
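Reaction started by 50 nM substrate onto compound-treated Pol beta (10 nM, 15 min preincubation, room temperature); plates read at 0 min and 10 min. Normalized concentration-effect data fitted by four-parameter Hill equation.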
Pol kappa inh-1 = DNA polymerase kappa (human) inhibition | Potency, µM (series often up to 107 µM), most hits filed as inhibitors | 0.53% of 400,000 active | purified Pol kappa, fluorescent DNA synthesis assay, 10 min
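Pol kappa 10 nM + cpd, 15 min RT; start w/ substrate 50 nM final; fluorescence kinetic read, 0 and 10 min. Neg ctrl: buffer, no enzyme.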
APE1 inh-1 = inhibitors of human APE1 endonuclease; Potency, µM (series often up to 65.8 µM), most hits filed as inhibitors; P27695; 0.35% of 350,000 active; recombinant APE1, TAMRA/BHQ-2 abasic DNA cleavage fluorescence; also: nearly all actives have a fitted effect of over 55% in size
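Readout is kinetic fluorescence (ex 525, em 598 nm) from cleavage of 50 nM TAMRA/BHQ-2 THF abasic duplex by 0.75 nM APE1, compound added 15 min beforehand at RT.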
GLS inh = glutaminase GLS (human) inhibition | O94925 | GLS enzymatic activity, qHTS titration | Potency, µM (titrated, usually from 45.5 µM), most hits filed as inhibitors | 0.21% of 410,000 active
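Glutamate formation by hKGA was monitored fluorometrically using coupled glutamate oxidase, HRP and Amplex Red. Substrate was added as 1 mM L-glutamine solution; incubation was 30 min at RT after an initial read.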
DNA dye displace = counter-screen for APE1 inhibitors: DNA dye displacement; shares compounds with APE1 inh-1; DNA fluorescent dye displacement counterscreen, fluorescence; Potency, µM (doses to about 28.5 µM), usual class: inhibitors; 7% of 480 active; AID 2564;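 also: loss of thiazole orange fluorescence as the dye is displaced from duplex DNA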
EndoIV counter = blocks E. coli endonuclease IV DNA cleavage; shares compounds with APE1 inh-1; E. coli Endo IV, fluorogenic AP-site DNA cleavage; Potency, µM (series often up to 27.1 µM), most hits filed as inhibitors; 4% of 560 active
APE1 inh-2 = APE1 (human) endonuclease inhibition, confirmation | shares compounds with APE1 inh-1 | purified APE1, fluorogenic abasic-site DNA cleavage | Potency, µM (series often up to 57.1 µM), most hits filed as inhibitors | 44% of 750 active; also: nearly all actives have a fitted effect of over 30% in size
APE1 FP = APE1 (human) DNA binding inhibition, fluorescence polarization; Potency, µM (highest dose often 28.5 µM), hits mostly inhibitors; shares compounds with APE1 inh-1; AID 2573; APE1 binding to TAMRA-labelled double-stranded DNA, fluorescence polarization displacement; 7% of 480 active
Pol beta inh-2 = Human Pol beta inhibitor hit validation. shares compounds with Pol beta inh-1. Pol beta primer extension/strand displacement, fluorescence kinetic. Potency, µM, most hits filed as inhibitors. 87% of 250 active. AID 540280; calls by dose curve
Klenow inh = inhibits Klenow fragment polymerase in counter-screen; shares compounds with Pol beta inh-1; Klenow exo- polymerase counter-screen, fluorescent DNA substrate; activity change, negative = inhibition, % at 57.1 µM; 250 tested, under 10 active; AID 540300
HIV RT counter = inhibits HIV-1 reverse transcriptase in counter-screen; shares compounds with Pol beta inh-1; HIV-1 RT polymerase activity, counter-screen; activity % (negative = inhibition, positive = activation), % at 57.1 µM; 250 tested, under 10 active
POLB valid = validation of human DNA polymerase beta inhibitors. shares compounds with Pol beta inh-1. radiolabeled primer extension gel assay, phosphorimager. inhibition, % at 10 µM. 91% of 110 active;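 active = inhibition at 10 µM of 30% or more; inconclusive = no clear call, values can overlap the other calls; inactive = inhibition at 10 µM under 30%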
TbPGK inh = blocks T. brucei phosphoglycerate kinase. shares compounds with Pol kappa inh-1. TbPGK coupled GAPDH assay, Kinase-Glo luminescence. Potency, µM (series often up to 57.5 µM), actives largely listed as inhibitors. 79% of 500 active. AID 686980; also: nearly all actives have a fitted effect of over 65% in size
POLI cherry-pick = Confirm cherry-picked inhibitors of human polymerase iota; shares compounds with Pol kappa inh-1; Pol iota primer extension, TAMRA/BHQ fluorescence; Potency, µM, hits mostly inhibitors; 77% of 1,500 active
Pol kappa inh-2 = Pol kappa (human) inhibition, cherry-pick confirmation. shares compounds with Pol eta inh-1. purified Pol-kappa, fluorescent strand-displacement substrate. Potency, µM, most hits filed as inhibitors. 76% of 920 active. AID 720501
Pol eta inh-2 = Pol eta (human) inhibition, cherry-pick confirmation. 64% of 2,600 active. Potency, µM, actives largely listed as inhibitors. shares compounds with Pol eta inh-1. AID 720502. Pol eta primer extension, TAMRA/BHQ fluorescence, 10 min
Hits are given with their value; 0 = inactive; ? = inconclusive; - = no result given. Unless noted, calls follow the shape of the dose curve; as a rule, active = well fitted curve in the direction sought with a large enough effect; inconclusive = small, poorly fitted or top-dose-only effect, or another doubt; inactive = no such curve, though single readings can be large; an effect the other way counts as inactive or inconclusive.

SMILES	POLI inh	Pol eta inh-1	Pol beta inh-1	Pol kappa inh-1	APE1 inh-1	GLS inh	DNA dye displace	EndoIV counter	APE1 inh-2	APE1 FP	POLI cherry-pick	Pol eta inh-2	others
COc1ccc(OC)c(/C=C2\SC(=S)N(NS(=O)(=O)c3ccccc3)C2=O)c1	?	0	?	0	0	0	-	-	-	-	-	-
Cc1cc[n+](-c2[nH]c(=O)sc2/C=N/N=C(\[O-])c2ccccc2)cc1	25µM	?	14µM	?	0	0	-	-	40µM	-	38	27
COc1cc(-c2nnc(SCC(=O)c3ccccc3)o2)cc(OC)c1OC	0	0	0	0	0	0	-	-	-	-	-	-
Cc1cc2nc(-c3cccc(NC(=O)c4ccc(Br)o4)c3)oc2cc1C	0	0	0	0	0	0	-	-	-	-	-	-
O=C1O/C(=C/Br)CCC1c1cccc2ccccc12 (stereo unspecified)	0	?	0	0	0	-	-	-	-	-	-	-
Cc1ccc(-c2cc(-c3ccco3)c(C#N)c(=O)[nH]2)cc1	?	28µM	11µM	?	35µM	0	0	0	?	?	21	15	Pol beta inh-2=22;Klenow inh=0;HIV RT counter=0;POLB valid=96
Cc1cc(C(=O)O)ccc1-c1ccc(/C=C2\NC(=O)N(Cc3ccc(F)cc3)C2=O)o1	?	7.1µM	?	28µM	13µM	?	?	0	40µM	0	17	17
Cc1ccc(NC(=O)CN2C(=O)N/C(=C\c3cccn3-c3cccc(C(=O)O)c3)C2=O)cc1	14µM	3.5µM	4µM	45µM	3.5µM	0	0	0	14µM	14µM	19	27	TbPGK inh=15µM;Pol kappa inh-2=42
O=C(O)c1cc(-c2ccc(/C=C3\NC(=O)N(c4ccccc4)C3=O)o2)ccc1Cl	?	4µM	22µM	45µM	25µM	?	-	-	?	-	34	15
O=C(O)c1cccc(-n2cccc2/C=C2\NC(=O)N(Cc3ccc(F)cc3)C2=O)c1	22µM	20µM	11µM	79µM	10µM	?	0	0	10µM	?	67	30
COc1ccc(-c2cnnc(N/N=C/c3ccc(O)c(O)c3)n2)cc1	8.9µM	20µM	3.5µM	25µM	20µM	0	?	0	0	0	47	30
CCc1cc(=O)oc2cc(C)c(CN3CCCC3)c(O)c12	3.2µM	22µM	7.9µM	8.9µM	13µM	0	0	0	?	?	?	30	Pol kappa inh-2=24
CCC(=O)N/N=C/c1ccc(-c2ccc([N+](=O)[O-])cc2)o1	0	0	?	0	?	0	-	-	-	-	-	-
Cn1c(=O)c2c3c(sc2n2c(SCC(N)=O)nnc12)CC(C(C)(C)C)CC3 (stereo unspecified)	0	0	0	0	0	0	-	-	-	-	-	-
O=C1NN(c2ccccc2)C(=O)/C1=C/c1ccc(-c2ccc(Cl)c(C(=O)O)c2)o1	?	7.1µM	13µM	?	13µM	?	?	0	22µM	?	42	30
O=C(CSc1nnc(-c2cccc(S(=O)(=O)N3CCCC3)c2)n1-c1ccccc1)Nc1ccc(C(=O)O)cc1	?	35µM	32µM	?	0	?	-	-	?	-	42	43
CCCc1ccc(C(O)c2ncc(-c3ccc(C)cc3)[nH]2)cc1 (stereo unspecified)	-	-	-	-	-	0	-	-	-	-	-	-
Cc1cc(-c2ccc(S(=O)(=O)N3CCN(C)CC3)s2)on1	0	0	0	0	0	0	-	-	-	-	-	-
O=c1nc2s/c(=C\c3ccco3)c(=O)n2nc1Cc1ccc(F)cc1	10µM	7.1µM	2.8µM	20µM	7.9µM	0	?	0	7.1µM	?	38	30
Cc1ccc(N2C(=O)c3ccccc3C2C(=O)c2ccc(O)cc2O)cc1 (stereo unspecified)	11µM	79µM	35µM	11µM	6.3µM	0	0	0	?	0	19	30
Cc1cccc(N2NC(=O)/C(=C/c3ccc(-c4ccc(Cl)c(C(=O)O)c4)o3)C2=O)c1	3.5µM	6.3µM	25µM	35µM	18µM	0	0	0	?	0	34	17
COc1ccc(/C=C/C(=O)N2CCN(C)CC2)cc1OC	0	0	0	0	0	0	-	-	-	-	-	-
COc1ccc(Br)cc1/C=c1\sc2nc(-c3ccco3)nn2c1=O	8.9µM	3.2µM	4.5µM	20µM	28µM	0	?	0	?	0	60	30	Pol kappa inh-2=12
Cc1c(C(=O)O)sc2nc3n(c(=O)c12)CCC3	11µM	7.9µM	18µM	?	?	0	-	-	?	-	-	60
Cc1ccc2c(CC(=O)NCc3ccc4c(c3)OCO4)coc2c1	0	0	0	0	0	0	-	-	-	-	-	-
